110 molecules from PubChem BioAssay AID651995 (Sanford-Burnham Center for Chemical Genomics, 2013) can be followed below.

One may read the inhibition as the change of the read-out against control, counted positive when it falls.

The structures appear in SMILES notation. Out of some 2,500 compounds screened, about 480 (19%) were called active. Not all results are given here. A number with no mark means an inactive call.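 How the source made its calls: active means mean inhibition above about 25% (limit read from the data); inactive means the rest.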

This test can be described thus: inhibitors of Wnt3a-driven luciferase in Wnt-LIGHT cells – cell-based, luminescence, single concentration, counter-screen for Gli-SUFU antagonist project, confirmation (AID 651995). The settings on record: Wnt3a-driven luciferase reporter, at 6.25 µM, active compounds read high. In general terms: The purpose of a counterscreen is to sort out artefacts and off-target activity.
Turning to `CNc1ccc(SC#N)cc1`, the inhibition is -9.54%.
Under `C=CCn1c(SCC(=O)CC(=O)OCC)nc2cc(C(=O)N3CCC(C(N)=O)CC3)ccc2c1=O` stands -31.2%; under `Cc1ccc(C(=O)C[n+]2cc(-c3ccccc3)n3c2CCCCC3)cc1`, -0.91%.
As to `C=CCOc1nc2c(c(=O)n(C)c(=O)n2C)n1Cc1ccc(Cl)cc1Cl`, the inhibition was -18%.
On to `CCN(CC)CCNC(=O)c1ccc(NC(=O)c2cc(-c3ccncc3)nc3ccccc23)cc1`, for which the inhibition was -2.49%.
For `Nc1ccc(C(=O)N2CCN(S(=O)(=O)c3ccc(Cl)cc3)CC2)cc1[N+](=O)[O-]`, the inhibition was -13.1%.
As to `O=[N+]([O-])c1ccc(N2CCN(CC(O)COc3ccccc3)CC2)cc1` (stereo not given), the inhibition was -30.2%.
On to `Cc1ccc(NC(=S)Nc2ccc(F)cc2)cc1`, for which the inhibition was -8.22%.
`Cc1ccc(Nc2nc(N3CCOCC3)nc(N3CCOCC3)n2)cc1Cl`: the inhibition is -104%.
Under `COCCn1c(CN2CCC(Cc3ccccc3)CC2)nc2c1c(=O)n(C)c(=O)n2C` stands 16.5%.
Regarding `O=C(Nc1ccnn1C1CCN(C/C=C/c2ccc(F)cc2)CC1)C1CCCC1`, the inhibition is -63.4%.
For the molecule `C/C(=N\NC(=O)Cc1ccc(Cl)cc1)c1ccccn1`, the inhibition is 48.9% (active).
Regarding `CCOC(=O)c1ccc(NC(=O)Cn2cnc3cc(C)c(C)cc32)cc1`, the inhibition was -27.9%.
Under `CN(NC(=O)c1ccccc1F)c1nc(C(F)(F)F)nc2ccccc12` stands -20%.
For `CCCCC(=O)NC(c1ccc(OC)c(OC)c1)c1ccc2cccnc2c1O` (stereo not given) the value was 53.4% (active); for `CC(C)Oc1ccc(CN2CCC(n3nccc3NC(=O)c3cccnc3)CC2)cc1`, -35.7%; for `CCC(Cc1ccccc1)NC(=O)C1CCCCC1` (stereo not given), -4.89%.
For `COC(=O)Cc1[nH]n(-c2nc3ccccc3s2)c(=O)c1C(C)=Nc1ccc(OC)cc1` the value was 104% (active); for `COc1ccc(OC)c(Cc2cnc3nc(N)nc(N)c3c2C)c1`, 14.4%; for `Cc1ccc(-c2nc(CSCC(=O)NC3CCN(Cc4ccccc4)CC3)c(C)o2)cc1`, -19.9%.
As to `CC(=O)/C(=N\Nc1ccc(Cl)cc1Cl)Sc1cccc2cccnc12`, the inhibition is -140%.
For `CCN(CC)S(=O)(=O)c1ccc(Cl)c(C(=O)NC(C)C(c2cccs2)N2CCCC2)c1` (stereo not given) the value was -35.1%; for `Cc1ccccc1C(=O)NC(=S)Nc1ccc(N2CCN(C(=O)c3ccccc3)CC2)cc1`, 41.2% (active).
For `CC(C)C(=O)Nc1nnc(SCC(=O)N2C(C)CCCC2C)s1` (stereo not given) the value was -26.6%.
Regarding `CCc1ccc(C2C(C#N)=C(N)N(N3CCOCC3)C3=C2C(=O)CC(C)(C)C3)s1` (stereo not given), the inhibition is -28.8%.
For `COc1ccc(OC)c(/C=N/NC(=O)c2ccc[n+](CC(=O)c3ccccc3)c2)c1` the value was 2.64%.
Under `CC1(C)CC(=O)c2c(n(S(=O)(=O)c3ccccc3)c3ccc(NS(=O)(=O)c4ccccc4)cc23)C1` stands 13.1%; under `COc1ccc(NS(=O)(=O)c2ccc(NC(C)=O)cc2)cc1OC`, 13.2%; under `COc1ccccc1CCNC(=O)C(=O)NCCC1CCCCN1S(=O)(=O)c1cccs1` (stereo not given), -17.3%.
Under `Cc1ccc(O)c(NC(=O)COc2cc(C)ccc2C)c1` stands -3.69%; under `CN1C(CC(=O)Nc2ccc(Br)cc2)c2ccccc2CC1(C)C` (stereo not given), -37.9%; under `Cc1ccc(S(=O)(=O)N(Cc2cc3ccccc3[nH]c2=O)CC2CCCO2)cc1` (stereo not given), 1.8%.
On to `CC1CC2=C(CC1/C=N/NC(N)=S)C(C)(C)CCC2` (stereo not given), for which the inhibition is 21.2%.
Under `CCCC1=Nc2cc(C(=O)NCc3ccco3)ccc2Sc2ccccc21` stands -23.7%; under `CCN(CC(=O)Nc1cc(Cl)ccc1C)C(=O)CSCc1ccc(C)cc1`, -8.43%; under `Cc1ccsc1C(=O)OCC(=O)c1cc(C)n(CC2CCCO2)c1C` (stereo not given), 104% (active).
Under `C=CCNC(=S)/N=c1/ccccn1Cc1ccccc1` stands -4.94%; under `COc1ccc(C(=O)NCc2nnc(SCCOc3ccccc3)n2C)cc1`, -33.1%; under `O=c1c2ccccc2nc2n1C(CSCc1cccc(C(F)(F)F)c1)CS2` (stereo not given), 24.2%.
Under `CC(=O)c1c(C)[nH]c(C(=O)OCC(=O)Nc2sc3c(c2C#N)CCCC3)c1C` stands -44.3%; under `O=C(O)c1ccc(N/N=C/c2ccc3ncccc3c2)cc1`, 95% (active); under `CCc1c(C)[nH]c(=S)c(C#N)c1C`, -19.5%.
For `CSc1ncccc1C(=O)Nc1nc2ccc(F)cc2s1`, the inhibition was 81.3% (active).
Turning to `COc1ccc(NS(=O)(=O)c2ccc(N3CCN(CCO)CC3)c([N+](=O)[O-])c2)cc1`, the inhibition was 26.4% (active).
Consider `O=C(CN1C(=O)c2ccccc2S1(=O)=O)N1CCc2ccccc21`, for which the inhibition is 72.4% (active).
Turning to `Cc1cc(C)c(SCCc2ccncc2)c(C)c1`, the inhibition was 32% (active).
On to `COc1ccc(C(=O)NC2CCCc3c2cnn3-c2cccc(C)c2C)c(OC)n1` (stereo not given), for which the inhibition is 24.6%.
For `c1ccc(-n2nnnc2N2CCOCC2)cc1` the value was -14.5%.
As for `O=C(NCCOCc1ccc(Cl)cc1)c1ncn[nH]1`, the inhibition is 33.3% (active).
With `CC(C)OCC(O)CN1CCN(C(c2ccccc2)c2ccccc2)CC1` (stereo not given), the inhibition is -21.2%.
Under `CC(=O)Nc1cccc(OCC(=O)/C=C2\N(C)c3ccccc3C2(C)C)c1` stands -13.7%; under `Cc1ccc(S(=O)(=O)NC(C)C(=O)Nc2ccccc2C(=O)N2CCCC2)cc1` (stereo not given), -22.3%; under `Cc1ccc(C)c(S(=O)(=O)N2CCN(c3ncnc4sccc34)CC2)c1`, 11.2%.
On to `CN(c1ccc2nc3ccccc3c(=O)n2n1)C1CCCCC1`, for which the inhibition is 101% (active).
With `Brc1c(CSc2nncc3ccccc23)nc2ccccn12`, the inhibition is 1.67%.
For `CCOc1ccc(-n2c(O)c(/C=N/Nc3nc(C)cc(C)n3)c3ccccc3c2=O)cc1` the value was 16.1%; for `Cc1ccc(NC(=O)CN(C)CC(=O)Nc2cccc(F)c2)cc1[N+](=O)[O-]`, 36.3% (active).
Regarding `Cc1onc(-c2ccccc2)c1C(=O)Nc1ccccc1C#N`, the inhibition is -19.9%.
For the molecule `CCCc1nc(N)nc2c1C(=O)CC(C)(C)C2`, the inhibition is 9.89%.
With `COc1cccc2cc(C(N)=O)/c(=N\NC(=O)c3ccccc3)oc12`, the inhibition was -3.11%.
For `C=CCOC(=O)C1=C[C@@H](c2ccc3c(c2)OCO3)C[C@@H](OCCCCO)O1`, the inhibition was -7.34%.
Under `N#Cc1ccc(C(=O)Nc2nc(-c3cccs3)c(C(=O)C(F)(F)F)s2)cc1` stands 65.1% (active); under `O=C(Nc1nc2ccc([N+](=O)[O-])cc2s1)c1ccc(S(=O)(=O)N2CCCc3ccccc32)cc1`, 65.8% (active).
As for `CCOC(=O)c1cnc(Nc2nc3ccccc3o2)nc1CSC(=S)N1CCCCC1`, the inhibition is -97.9%.
For `CCCOc1ccccc1C1CC(=O)Nc2cc3c(cc21)OCO3` (stereo not given) the value was -18.6%; for `Cc1ccc(-c2nc3c(cnn3-c3ccccc3)c(=O)o2)cc1`, 4.18%.
For `CCOc1ccc(-n2c(O)c(/C=N/c3ccnn3Cc3ccncc3)c3ccccc3c2=O)cc1`, the inhibition is -8.8%.
For `COC(=O)c1ccc(CSc2nnc(N)s2)o1` the value was -4.51%; for `O=C(Nc1cc2c3c(c1)C1CCCC1CN3CC1CCCC21)c1ccc([N+](=O)[O-])cc1` (stereo not given), -20.4%; for `CCOc1cccc(/C=N/NC(=S)NCCN2CCOCC2)c1O`, -21.9%.
Take `COc1ccc2c(C)cc3nnnn3c2c1`: the inhibition was -7.11%.
For `COc1ccccc1CNC(=O)C1CCN(c2nc3ccccc3o2)CC1` the value was -23.3%.
For `COc1ccccc1N1CCN(Cc2cc(OC)c3c(c2)OCO3)CC1` the value was -25%.
Under `Cc1nonc1C1CCCN1C(=O)c1cc(COc2cccc(C(F)(F)F)c2)on1` (stereo not given) stands -42%.
With `O=C1C=C(c2ccnc3cc(Cl)ccc23)C[C@@H](c2ccc3c(c2)OCO3)C1`, the inhibition is 27.6% (active).
Consider `COC(=O)c1ccccc1NC(=O)C1(S(=O)(=O)c2ccc(Cl)cc2)CC1`, for which the inhibition is -1.78%.
For the molecule `Cc1cc2[nH]ncc2cc1NC(=S)NC(=O)c1ccccc1`, the inhibition was -34.9%.
As to `N#CC(C#N)=CN=c1ccn(Cc2ccc(Cl)cc2Cl)cc1`, the inhibition was -5.79%.
Consider `O=C(Nc1cccc(S(=O)(=O)Nc2ccc(Cl)cc2)c1)c1ccc2c(c1)OCCO2`, for which the inhibition is -22.2%.
Regarding `COc1cc(C(=O)OC(C)C(=O)NCC2CCCCC2)cc(NC(=O)c2ccco2)c1OC` (stereo not given), the inhibition was -76.6%.
Under `c1c2c(cc3sc(N4CCCCC4)nc13)OCCO2` stands 85.8% (active); under `CC(C)c1ccc(OCC(O)CN2CCN(c3ccccn3)CC2)cc1` (stereo not given), -70.7%; under `CCCCNc1nc2c(c(=O)n(C)c(=O)n2C)n1Cc1cccc(OC)c1`, 36.1% (active).
With `O=C(c1cc(Cl)cc(Cl)c1)N1CCC(=O)N(C(COCc2ccccc2)Cc2ccccc2)CC1` (stereo not given), the inhibition was -8.85%.
Under `COc1ccc(Cc2nnc(N/N=C/c3ccccc3O)[nH]c2=O)cc1OC` stands 59.9% (active).
For `CCc1c(C)nc2cc(C)[nH]n2c1=O` the value was -9.69%; for `CCCOc1ccc(Cc2c(Cl)nc(SC)nc2NC)cc1`, 26.9% (active); for `Cc1cc(C(=O)CSc2nc(N)cc(=O)[nH]2)c(C)n1-c1cccc(F)c1`, -15.5%.
Turning to `NS(=O)(=O)c1ccc(CCNC(=O)CCCn2c(SCC(=O)N3CCCC3)nc3ccsc3c2=O)cc1`, the inhibition was -9.95%.
For `CN(C)c1cc[n+](Cc2ccccc2)cc1` the value was 12.4%.
Take `Cc1ccc(S(=O)(=O)N2C[C@@H]3CCCC[C@@H]3[C@@H](C)[C@H]2c2cn(Cc3ccccc3)c3ccc(F)cc23)cc1`: the inhibition was 30.5% (active).
Take `Cc1cccc(NS(=O)(=O)c2ccc(-c3cnc(C4CC4)o3)cc2)c1`: the inhibition was -40.9%.
Turning to `CC1(C)CC2CC(C)(CN2c2ncnc3ccc(Br)cc23)C1` (stereo not given), the inhibition is 19%.
Under `Cc1cc(NC(=O)c2cccc(N3C(=O)CCC3=O)c2)no1` stands 66% (active); under `CN(C)C(CNC(=O)Cc1ccc([N+](=O)[O-])cc1)c1ccccc1` (stereo not given), -27%; under `C=CCC1(CC=C)CCCN1C(=O)c1cc(COc2ccc(-n3cncn3)cc2)on1`, -17%.
Turning to `CC(=O)N1CCCc2cc(S(=O)(=O)N3CCCC(C(=O)N4CCN(c5cccc(Cl)c5)CC4)C3)ccc21` (stereo not given), the inhibition was 29.8% (active).
For `Cn1c(=O)c2c(nc(NCCc3ccccc3)n2Cc2ccccc2)n(C)c1=O`, the inhibition is -9.98%.
As to `NC(N)=Nc1nc(-c2ccccc2)c2cc(Cl)ccc2n1`, the inhibition is -5.22%.
Regarding `COc1ccc(NC(=O)[C@H](NC(=O)[C@@H]2Cc3ccccc3CN2)c2ccccc2)cc1`, the inhibition was -2.11%.
For `COc1cc(C(=O)OC2CCOC2=O)c([N+](=O)[O-])cc1OC` (stereo not given) the value was 1.38%.
Turning to `O=C1/C(=C/c2ccc(F)cc2)SC(=S)N1NS(=O)(=O)c1ccccc1`, the inhibition is 12.4%.
Under `CN(C)CCSc1nc(N)c2c3c(sc2n1)COC(C)(C)C3` stands -37.2%; under `CC(=O)Nc1ccc(NC(=O)c2ccc3c(c2)C(=O)N(c2ccccc2C)C3=O)cc1`, 3.62%.
For `CN(C)CCN(C(=O)C1CCCCC1)c1nc2cc3c(cc2s1)OCO3` the value was -21.9%; for `CC[n+]1c(C)n(-c2ccccc2)c2ccc(NC(C)=O)cc21`, 43.4% (active).
Under `O=C(C[C@H]1C/C=C\C[C@@H](NC(=O)OCC2c3ccccc3-c3ccccc32)C(=O)O[C@@H](c2ccccc2)CNC1=O)N[C@H](CO)Cc1ccccc1` stands -44.6%; under `CCN1/C(=C/C(=S)Nc2ccccc2)Sc2ccccc21`, -77.3%.
`Cc1nn(C)c(Cl)c1CN1CCC(n2nccc2NC(=O)C2CCCC2)CC1`: the inhibition is -36.2%.
For `CC(C)(CNC(=O)c1ccc(Cl)c(S(=O)(=O)N2CCc3ccccc3C2)c1)N1CCOCC1` the value was -21.4%.
